Experimental data reported in PubChem BioAssay AID1159580 (chemical genetic matrix, 2015).
The whole screen tested about 5,500 compounds, of which about 2,000 (36%) were called active. Another 18% or so got no clear call; they are omitted. No stated cut-off is given here; in the data, active means normalized growth mostly below about 0.91 (no sharp cut-off); inconclusive means no clear call, values can overlap the other calls; inactive means mostly above about 0.92. The list shows a part of the results.

Test: chemical genetic growth profiling, strain panel (AID 1159580);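 further: tested at 20 µM; growth read once vehicle control cultures reached saturation at 30 °C; 1 = growth at the plate median or of vehicle wells; lower values mean less growth of the strain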
Conditions: growth OD
[1] = S. cerevisiae deletion strains, locus YDR150W, strain NUM1, active compounds read low
[2] = S. cerevisiae deletion strains, locus YMR263W, strain SAP30, active compounds read low
[3] = S. cerevisiae deletion strains, locus YMR307W, strain GAS1, active compounds read low
[4] = S. cerevisiae deletion strains, locus YNL322C, strain KRE1, active compounds read low
[5] = S. cerevisiae deletion strains, locus YAL013W, strain DEP1, active compounds read low
[6] = S. cerevisiae deletion strains, locus YBR229C, strain ROT2, active compounds read low
[7] = S. cerevisiae deletion strains, locus YDL101C, strain DUN1, active compounds read low
[8] = S. cerevisiae deletion strains, locus YEL061C, strain CIN8, active compounds read low
[9] = S. cerevisiae deletion strains, locus YGR078C, strain PAC10, active compounds read low
[10] = S. cerevisiae deletion strains, locus YHR030C, strain SLT2, active compounds read low
[11] = S. cerevisiae deletion strains, locus YHR087W, strain rtc3, active compounds read low
[12] = S. cerevisiae deletion strains, locus YJR043C, strain POL32, active compounds read low
[13] = S. cerevisiae deletion strains, locus YJR075W, strain HOC1, active compounds read low
[14] = S. cerevisiae deletion strains, locus YLR039C, strain RIC1, active compounds read low
[15] = S. cerevisiae deletion strains, locus YLR058C, strain SHM2 (second series), active compounds read low
[16] = S. cerevisiae deletion strains, locus YLR085C, strain ARP6, active compounds read low
[17] = S. cerevisiae deletion strains, locus YLR262C, strain YPT6, active compounds read low
[18] = S. cerevisiae deletion strains, locus YML094W, strain GIM5, active compounds read low
[19] = S. cerevisiae deletion strains, locus YMR219W, strain ESC1, active compounds read low
[20] = S. cerevisiae deletion strains, locus YNL153C, strain GIM3, active compounds read low
[21] = S. cerevisiae deletion strains, locus YNL298W, strain CLA4 (second series), active compounds read low
[22] = S. cerevisiae deletion strains, locus YNR030W, strain Alg12, active compounds read low
[23] = S. cerevisiae deletion strains, locus YPL055C, strain LGE1, active compounds read low
[24] = S. cerevisiae deletion strains, locus YPL241C, strain CIN2, active compounds read low
[25] = S. cerevisiae deletion strains, locus YPR135W, strain CTF4, active compounds read low
[26] = S. cerevisiae strains, strain wild type, active compounds read low
[27] = S. cerevisiae deletion strains, locus YHR079C, strain IRE1, active compounds read low
[28] = S. cerevisiae deletion strains, locus YJL095W, strain BCK1, active compounds read low
[29] = S. cerevisiae deletion strains, locus YJR066W, strain TOR1, active compounds read low
[30] = S. cerevisiae deletion strains, locus YLR113W, strain HOG1, active compounds read low
[31] = S. cerevisiae deletion strains, locus YNL183C, strain NPR1, active compounds read low
[32] = S. cerevisiae deletion strains, locus YOR231W, strain MKK1, active compounds read low
[33] = S. cerevisiae deletion strains, locus YPL256C, strain CLN2, active compounds read low

Measured: normalized growth

CC(C)(C)c1cc(/C=C(\C#N)C(N)=S)cc(C(C)(C)C)c1O
inactive: S. cerevisiae deletion strains, locus YAL040C, strain CLN3, active compounds read low 0.912 | S. cerevisiae deletion strains, locus YCL061C, strain MRC1 (second series), active compounds read low 1.01 | [1] 1 | S. cerevisiae deletion strains, locus YDR363W, strain ESC2, active compounds read low 1.04 | S. cerevisiae deletion strains, locus YER002W, strain NOP16, active compounds read low 0.997 | [2] 1.01 | [3] 1.01 | S. cerevisiae deletion strains, locus YNL175C, strain NOP13, active compounds read low 1.02 | S. cerevisiae deletion strains, locus YNL197C, strain WHI3, active compounds read low 0.913 | S. cerevisiae deletion strains, locus YNL224C, strain SQS1, active compounds read low 0.929 | [4] 1.02
active: S. cerevisiae deletion strains, locus YOR083W, strain WHI5 (second series), active compounds read low 0.832

O=C1c2ccccc2C(=O)N1CNc1ccc(N2CCOCC2)cc1
inactive: [5] 1 | [6] 1 | S. cerevisiae deletion strains, locus YCL061C, strain MRC1, active compounds read low 0.999 | [7] 1.01 | [1] 0.901 | [8] 0.986 | [9] 1 | [10] 0.976 | [11] 1.02 | [12] 1 | [13] 1.01 | S. cerevisiae deletion strains, locus YKL190W, strain CNB1, active compounds read low 0.994 | [14] 1.02 | [15] 0.997 | [16] 0.977 | [17] 1.01 | [18] 1.02 | [19] 1 | [2] 0.993 | [3] 1.01 | [20] 1.01 | [21] 1.02 | [4] 0.977 | [22] 0.994 | S. cerevisiae deletion strains, locus YOL006C, strain TOP1, active compounds read low 0.997 | [23] 0.861 | [24] 1.01 | [25] 1.09 | [26] 1.02

OC[C@H]1O[C@H](O[C@]2(CCl)O[C@H](CCl)[C@@H](O)[C@@H]2O)[C@H](O)[C@@H](O)[C@H]1Cl
inactive: [10] 1.04 | [27] 0.979 | [28] 0.996 | [29] 0.952 | [30] 0.977 | [31] 0.895 | [32] 0.972 | [33] 0.984

C=C1SC(Nc2cccc(C(F)(F)F)c2)=NC12CCCCC2
inactive: [5] 0.999 | [6] 1.01 | [7] 1.01 | S. cerevisiae deletion strains, locus YDL134C, strain PPH21, active compounds read low 1.03 | [1] 0.987 | [8] 1.01 | [9] 0.986 | S. cerevisiae deletion strains, locus YGR229C, strain SMI1, active compounds read low 0.999 | [10] 0.955 | [11] 0.99 | [12] 1.01 | [13] 0.995 | [14] 0.958 | [15] 0.987 | [16] 1.03 | [17] 0.971 | [18] 1.02 | [19] 0.999 | [2] 0.982 | [3] 0.937 | [20] 0.973 | [21] 0.985 | [4] 1.01 | [22] 1.01 | [23] 0.995 | [24] 1.01 | [25] 0.904 | [26] 1

FC(F)(F)c1ccc(N2CCc3ccccc3C2)c(NC(=S)Nc2cc(Cl)cc(Cl)c2)c1
inactive: S. cerevisiae deletion strains, locus YAR019C, strain CDC15, active compounds read low 0.972 | S. cerevisiae deletion strains, locus YBL105C, strain PKC1, active compounds read low 0.981 | S. cerevisiae deletion strains, locus YBR135W, strain CKS1, active compounds read low 0.978 | S. cerevisiae deletion strains, locus YBR136W, strain MEC1, active compounds read low 0.997 | S. cerevisiae deletion strains, locus YBR160W, strain CDC28, active compounds read low 0.989 | S. cerevisiae deletion strains, locus YDL017W, strain CDC7, active compounds read low 0.982 | S. cerevisiae deletion strains, locus YDL028C, strain MPS1, active compounds read low 0.987 | [7] 0.978 | S. cerevisiae deletion strains, locus YDL108W, strain KIN28, active compounds read low 0.998 | S. cerevisiae deletion strains, locus YDL132W, strain cdc53, active compounds read low 0.985 | S. cerevisiae deletion strains, locus YDL214C, strain PRR2, active compounds read low 0.924 | S. cerevisiae deletion strains, locus YDR052C, strain DBF4, active compounds read low 0.98 | S. cerevisiae deletion strains, locus YDR054C, strain cdc34, active compounds read low 0.969 | S. cerevisiae deletion strains, locus YDR226W, strain ADK1, active compounds read low 0.99 | S. cerevisiae deletion strains, locus YDR477W, strain SNF1, active compounds read low 0.937 | S. cerevisiae deletion strains, locus YER123W, strain YCK3, active compounds read low 0.908 | S. cerevisiae deletion strains, locus YER133W, strain GLC7, active compounds read low 0.939 | S. cerevisiae deletion strains, locus YFL009W, strain cdc4, active compounds read low 0.983 | S. cerevisiae deletion strains, locus YFL029C, strain CAK1, active compounds read low 0.975 | S. cerevisiae deletion strains, locus YFR003C, strain YPI1, active compounds read low 0.993 | S. cerevisiae deletion strains, locus YFR019W, strain FAB1, active compounds read low 0.957 | S. cerevisiae deletion strains, locus YFR028C, strain CDC14, active compounds read low 0.971 | S. cerevisiae deletion strains, locus YGR040W, strain KSS1, active compounds read low 0.939 | S. cerevisiae deletion strains, locus YGR052W, strain FMP48, active compounds read low 1.01 | S. cerevisiae deletion strains, locus YGR092W, strain DBF2, active compounds read low 0.869 | [10] 1.15 | [27] 1.06 | S. cerevisiae deletion strains, locus YHR082C, strain KSP1, active compounds read low 1 | S. cerevisiae deletion strains, locus YHR205W, strain SCH9, active compounds read low 0.962 | S. cerevisiae deletion strains, locus YIL147C, strain SLN1, active compounds read low 0.993 | [28] 1.02 | S. cerevisiae deletion strains, locus YJL128C, strain PBS2, active compounds read low 0.968 | S. cerevisiae deletion strains, locus YJL157C, strain FAR1, active compounds read low 0.908 | S. cerevisiae deletion strains, locus YJR016C, strain ILV3, active compounds read low 0.985 | S. cerevisiae deletion strains, locus YJR066W, strain TOR1 (second series), active compounds read low 0.899 | [29] 1.02 | S. cerevisiae deletion strains, locus YKL048C, strain ELM1, active compounds read low 0.963 | S. cerevisiae deletion strains, locus YKL067W, strain YNK1, active compounds read low 0.931 | S. cerevisiae deletion strains, locus YKL101W, strain HSL1, active compounds read low 0.959 | S. cerevisiae deletion strains, locus YKL193C, strain SDS22, active compounds read low 0.974 | S. cerevisiae deletion strains, locus YKL203C, strain TOR2, active compounds read low 1.02 | [30] 1.03 | S. cerevisiae deletion strains, locus YLR133W, strain CKI1, active compounds read low 0.936 | S. cerevisiae deletion strains, locus YLR403W, strain SFP1, active compounds read low 0.945 | S. cerevisiae deletion strains, locus YML070W, strain DAK1, active compounds read low 0.938 | S. cerevisiae deletion strains, locus YMR001C, strain CDC5, active compounds read low 0.969 | S. cerevisiae deletion strains, locus YMR205C, strain PFK2 (second series), active compounds read low 0.947 | S. cerevisiae deletion strains, locus YMR277W, strain FCP1, active compounds read low 0.972 | S. cerevisiae deletion strains, locus YNL006W, strain LST8, active compounds read low 0.984 | S. cerevisiae deletion strains, locus YNL020C, strain ARK1, active compounds read low 0.934 | S. cerevisiae deletion strains, locus YNL161W, strain CBK1, active compounds read low 0.978 | [31] 1.03 | S. cerevisiae deletion strains, locus YNL207W, strain RIO2, active compounds read low 0.979 | S. cerevisiae deletion strains, locus YNL222W, strain SSU72, active compounds read low 0.979 | S. cerevisiae deletion strains, locus YNL307C, strain MCK1 (second series), active compounds read low 0.941 | S. cerevisiae deletion strains, locus YOL078W, strain AVO1, active compounds read low 0.976 | S. cerevisiae deletion strains, locus YOL136C, strain PFK27, active compounds read low 0.956 | S. cerevisiae deletion strains, locus YOR061W, strain CKA2, active compounds read low 0.908 | S. cerevisiae deletion strains, locus YOR119C, strain RIO1, active compounds read low 0.98 | [32] 1.01 | S. cerevisiae deletion strains, locus YOR329C, strain SCD5, active compounds read low 0.985 | S. cerevisiae deletion strains, locus YPL031C, strain PHO85, active compounds read low 0.929 | S. cerevisiae deletion strains, locus YPL153C, strain RAD53, active compounds read low 0.931 | S. cerevisiae deletion strains, locus YPL204W, strain HRR25, active compounds read low 0.939 | S. cerevisiae deletion strains, locus YPL209C, strain IPL1, active compounds read low 0.982 | [33] 1.07 | S. cerevisiae deletion strains, locus YPR025C, strain CCL1, active compounds read low 0.967 | S. cerevisiae deletion strains, locus YPR106W, strain ISR1, active compounds read low 0.982 | S. cerevisiae deletion strains, locus YPR111W, strain DBF20, active compounds read low 0.985 | S. cerevisiae deletion strains, strain NNK1, active compounds read low 0.991 | S. cerevisiae deletion strains, strain TSCII, active compounds read low 0.972
